Screening data (PubChem)
Most compounds without a hit are left out; they make up all but 1.5% or so of the library.
PP1 counter: counter-screen for PP5 inhibitors: inhibitors of human PP1-alpha. hit rate 0.9% among 320,000. purified PP1alpha, OMFP fluorescence. inhibition, % at 6.7 µM. P62136;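 active means inhibition above the mean inhibition of all tested compounds plus 3 SD, computed separately for each screening campaign, cut at about 15% in these data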
DYRK1A inh: blocks rat Dyrk1A kinase activity; Q63470; ADP-Glo luminescence, NFATc1 peptide; inhibition, % at 12.5 µM; hit rate 0.43% among 310,000; AID 504441; in the data active means inhibition above about 50%;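 further: plate controls were vehicle with enzyme for no effect and no enzyme for full effect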
STK33 inh: inhibitors of human STK33 kinase; Q9BYT3; purified STK33, MBP phosphorylation, ADP-Glo luminescence; inhibition, % at 10 µM; hit rate 0.073% among 320,000; AID 2661;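 active means inhibition at or above 25%, using the most active replicate where run in duplicate; inactive means inhibition below 25%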
Target sequence (Q9BYT3 whole entry, looked up): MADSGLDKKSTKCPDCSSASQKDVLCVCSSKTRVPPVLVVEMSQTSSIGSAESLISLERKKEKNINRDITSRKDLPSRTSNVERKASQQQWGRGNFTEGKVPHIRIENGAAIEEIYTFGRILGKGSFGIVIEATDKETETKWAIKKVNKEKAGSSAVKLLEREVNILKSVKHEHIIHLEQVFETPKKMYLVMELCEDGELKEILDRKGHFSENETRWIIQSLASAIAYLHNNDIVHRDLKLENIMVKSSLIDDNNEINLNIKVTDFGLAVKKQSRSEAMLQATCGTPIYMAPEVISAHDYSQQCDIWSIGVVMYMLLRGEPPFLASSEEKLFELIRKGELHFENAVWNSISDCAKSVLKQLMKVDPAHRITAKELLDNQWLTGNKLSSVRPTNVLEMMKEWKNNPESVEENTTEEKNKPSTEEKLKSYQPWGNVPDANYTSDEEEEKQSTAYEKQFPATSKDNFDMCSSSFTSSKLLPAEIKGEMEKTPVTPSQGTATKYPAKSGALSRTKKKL
PP5 inh: inhibitors of human protein phosphatase 5 (PP5) | hit rate 0.18% among 320,000 | AID 1987 | P53041 | purified PP5c, OMFP substrate fluorescence | inhibition, % at 6.7 µM;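 active means inhibition above the campaign's mean inhibition across all tested compounds plus 3 SD, cut at about 9.5% in these data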;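 further: 0% = DMSO only and 100% = 100 µM cantharidin control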
HIF act: HIF pathway transcriptional activation. U2OS HRE-luciferase reporter, luminescence; normalized: DMSO 0%, desferrioxamine 100%. activation, % at 7.5 µM (by protocol). hit rate 0.32% among 300,000;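 active means mean activation of at least 10% of the iron chelator positive control signal, with at least half of replicates also reaching 10%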
An asterisk follows results filed as active; nt = no result given.

SMILES	PP1 counter	DYRK1A inh	STK33 inh	PP5 inh	HIF act
CCCCn1c(/C=C/c2ccco2)nc2ccccc21	4	3	0	1	-1
Clc1cccc(Nc2nc(-c3ccncc3)cs2)c1	17*	nt	-1	3	3
CCOC(=O)CCS(=O)(=O)c1nc(-c2ccccc2)cc(C(F)(F)F)n1	2	3	2	2	10*
CCN(CC)S(=O)(=O)c1ccc(N/N=C/c2ccc(O)cc2)nc1	-2	-1	-1	3	0
CCN(C[C@H]1N[C@@](Cc2ccccc2)(C(=O)OC)[C@H]2C(=O)N(C)C(=O)[C@@H]12)C(=O)Nc1ccc(C(F)(F)F)cc1	nt	0	-2	nt	nt
NC(=S)n1[nH]c(-c2ccc([N+](=O)[O-])cc2)c(N=Nc2ccc(O)cc2)c1=O	17*	44	1	1	0
CCS(=O)(=O)c1ccc(-c2cccc(NC(=O)COc3ccccc3)c2)nn1	-6	1	-2	-2	60*
COc1ccc(OC)c(CCNC(=O)CCn2nc(C)c3c(C)n(-c4ccccc4)nc3c2=O)c1	-3	7	-3	-1	0
O=Nc1c(O)c2ccccc2c2ccccc12	3	54*	1	3	-5
Oc1[nH]c2ccccc2c1C=Nc1ccc2c(c1)OCO2	2	6	26*	3	3
Nc1nonc1-n1nnc(C(=O)N/N=C/c2cc(Br)ccc2O)c1CNc1ccccc1	17*	-4	-2	3	7
CCCC(=O)NC(c1ccco1)c1cc([N+](=O)[O-])c2cccnc2c1O (stereo not drawn)	6	1	-1	-1	0
CCN(CC)c1ccc(S(=O)(=O)Nc2cc(Cl)ccc2Cl)cc1NC(=S)NC(=O)C1CCCC1	15*	-1	-3	2	0
Cc1cc(C)n2nc(C(=O)OCC(=O)Nc3ccc(F)cc3F)nc2n1	-1	1	1	-2	0
CCc1nnc(NC(=O)C(NC(=O)c2ccccc2Cl)C(C)C)s1 (stereo not drawn)	-3	nt	0	3	0
N#C/C(=C\c1ccc(O)cc1)C(=O)NCc1cccc(Cl)c1	-2	51*	11	2	0
O=C(N[C@@H](Cc1ccccc1)C(=O)OCc1ccccc1)c1nc[nH]c1C(=O)NC(c1ccccc1)c1ccccc1	17*	-2	0	5	-1
CC(NC(=O)C1CCN(C(=O)[C@@H]2Cc3ccccc3CN2)CC1)c1ccccc1 (stereo partly drawn)	4	-4	1	2	0
COc1ccc(C(NC(C)=O)c2cc(Cl)c3cccnc3c2O)cc1 (stereo not drawn)	2	2	-1	1	8
Cc1cc(C)cc(NC(=O)CSc2ccc(-c3ccccn3)nn2)c1	-2	-4	-1	4	10*
COc1ccccc1N(Cc1ccccc1)S(=O)(=O)c1cc(C(=O)O)ccc1Cl	1	-8	-1	1	0
O=C(NC1CCCCC1)C(c1ccncc1)N(C(=O)c1csnn1)c1ccc(F)cc1 (stereo not drawn)	5	-3	-1	1	0
CCCCCOc1ccc(Br)cc1/C(C)=N/NC1=NCCN1	17*	2	2	3	1
CCN(CC)Cc1c(C(=O)N/N=C/c2ccc(OCc3ccccc3C)cc2)nnn1-c1nonc1N	16*	-1	1	4	1
CCN(CC)c1ccc(/C=N/Nc2nc3ccccc3[nH]2)c(O)c1	8	5	1	4	83*
SMILES	PP1 counter	DYRK1A inh	STK33 inh	PP5 inh	HIF act
Cc1cc(=O)[nH]c(N/N=C/c2c(O)n(-c3ccccc3)c(=O)c3ccccc23)n1	17*	11	0	1	0
CCCC(=O)Nc1ccc(Br)c(Cl)c1	1	12	1	1	0
O=c1c2ccccc2sc2ccc(NCCCN3CCOCC3)cc12	0	39	57*	-1	5
CC(C)COc1ccc(C(=O)NNC(=O)c2ccc(=O)[nH]c2)cc1	2	nt	-1	4	nt
COc1ccc(C(=O)Nc2cccc(C(=O)N/N=C/c3ccc(OC)cc3OC)c2)cc1	0	-1	1	4	-5
CCSc1nnc(NC(=O)C2CCCCC2)s1	2	-5	-2	3	3
CC(=O)Nc1cc(NC(C)=O)cc(C(=O)OCC(=O)Nc2ccc(S(=O)(=O)NC3=NCCCCC3)cc2)c1	0	4	-2	2	0
CN(CCc1cnn(C)c1)Cc1nc(CC2CC2)no1	0	-7	-1	-2	0
CCC1CSC(Nc2ccc(C(=O)/C=C/c3ccc(Br)cc3)cc2)=N1 (stereo not drawn)	15*	5	1	4	1
Clc1cccc(-c2nnc(SC/C=C/c3ccccc3)n2Cc2ccco2)c1	16*	1	0	2	0
COC(=O)CN1C(=O)[C@H]2[C@@H](c3ccc(C)o3)N3C(=O)CN(CC4CC4)C(=O)[C@@]3(Cc3ccccc3)[C@H]2C1=O	0	-2	1	1	287*
O=C(NNC(=O)C(O)(c1ccccc1)c1ccccc1)C1CC1	-2	7	-1	-2	31*
O=C(N/N=C\c1cc(Br)ccc1O)c1ccc(S(=O)(=O)N2CCCCC2)cc1	7	-5	1	0	37*
CCCCn1nc(C(=O)N(C)CC(=O)Nc2ccc(F)c(F)c2F)ccc1=O	nt	7	-2	nt	nt
COC(=O)c1cc(-c2cccs2)nn1-c1ccccc1	-1	5	-1	0	1
COc1ccc(/C=C/c2ccc3cccc(O)c3n2)c(OC)c1OC	12	0	-2	5	8
COC(=O)C1(C)NC(c2ccc(O)cc2)C2C(=O)N(c3ccccc3)C(=O)C21 (stereo not drawn)	-8	0	-1	0	-3
COc1ccc(NC(=O)CCC(=O)N(Cc2ccc(OC)c(OC)c2)c2nccs2)cc1	-7	-4	-3	1	170*
CCC(=O)NC(c1ccc(Cl)cc1Cl)c1ccc2cccnc2c1O (stereo not drawn)	15	3	0	2	102*
Cc1occc1C(=O)NC1CCCCCC1	3	4	0	1	13*
O=C(Cn1nc(CNc2ccc(Cl)cc2)[n+]2c1CCCCC2)c1ccccc1	1	-6	-3	-2	1
COC(=O)C(=Cc1ccc(OCc2ccc([N+](=O)[O-])cc2)c(OC)c1)C(=O)OC	-1	2	6	-2	3
CC(C)(C)c1ccc(OCC(=O)Nc2ccncc2)c(Br)c1	9	22	2	1	4
O=c1c2c(nc3cc(-c4ccccc4Cl)[nH]n13)CCS2	17*	0	-2	1	1
CN(CC(=O)Nc1ccc(F)c(F)c1F)C(=O)CCc1nc2sc3c(c2c(=O)[nH]1)CCCC3	4	17	-1	-1	0
Oc1ccc(/C=N/Nc2cc(N3CCOCC3)nc(N3CCOCC3)n2)cc1	-2	19	-2	6	0
CCC(=O)Nc1ccc(C(=O)CSc2nnc(-c3ccc(NS(=O)(=O)CC)cc3)o2)cc1OC	17*	-2	-1	0	-1
